HCMV inh – qHTS Assay for inhibitors of the human cytomegalovirus (HCMV) | actives 4.5% (n = 410,000) | AID 1259415, 2018 | HFF cells, HCMV-luciferase reporter, 72 h; stronger effect = lower value | activity change, negative = inhibition, % at 57.5 µM; in the data active means activity change below about -60%; inconclusive means no clear call, values can overlap the other calls; inactive means above about -39%
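HFF cells seeded 16 h at 37C, treated with compounds, infected with luciferase-reporter HCMV at MOI 1 PFU/cell; luciferase read at 72 h post infection, normalized to buffer-only and Salinomycin controls.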
Lassa entry inh – qHTS for Inhibitors of binding or entry into cells for Lassa Virus | Lassa virus pseudotype entry inhibition, cell reporter | Potency, µM (titrated, usually from 37.9 µM), without a hit: top-dose activity change, negative = inhibition, usual class: inhibitors | actives 1.2% (n = 300,000) | AID 540256, 2011; calls by dose curve; tested in HEK293 cells; further: potency means the concentration at half of the fitted maximal effect; nearly all actives have a fitted effect of over 50% in size
Marburg entry inh – qHTS for inhibitors of binding or entry into cells for Marburg Virus; AID 540276, 2011; Marburg virus pseudotyped entry inhibition, cell reporter; actives 1.8% (n = 300,000); Potency, µM (titrated, usually from 37.8 µM), for the others: top-dose activity change, negative = inhibition, actives largely listed as inhibitors; calls by dose curve; tested in HEK293 cells; further: potency means the concentration at half of the fitted maximal effect
HCV inh – qHTS Assay for Inhibitors of Hepatitis C Virus (HCV); Huh7.5.1 HCVcc-Cre infection, luciferase reporter, 44 h; Potency, µM (series often up to 41.8 µM), inactives show at the top dose activity change, negative = inhibition, most hits filed as inhibitors; actives 3.4% (n = 340,000); further: potency means the concentration at half of the fitted maximal effect
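Cells seeded at 1,000/well and cultured 4 h, then compounds added followed by HCVcc-Cre virus (~0.5 moi). After 44 h further culture, luciferase substrate was added, plates held 15 min at room temperature, and luminescence read for 15 sec.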
Pf growth 48h – Primary qHTS for delayed death inhibitors of the malarial parasite plastid, 48 hour incubation; P. falciparum luciferase growth in erythrocytes, 48 h; Potency, µM (series often up to 28.7 µM), for the others: at the top dose activity change, negative = inhibition, hits mostly inhibitors; actives 5.9% (n = 310,000); AID 504832, 2011; further: potency means the concentration at half of the fitted maximal effect
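Luminescence readout; reporter = integrated firefly luciferase in P. falciparum. RBC culture at 2% hematocrit, 0.1% parasitemia final, 37 C/5% CO2; decreased signal taken as growth inhibition.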
Pf growth 96h – Primary qHTS for delayed death inhibitors of the malarial parasite plastid, 96 hour incubation; P. falciparum luciferase reporter growth, 96 h; Potency, µM (titrated, usually from 28.7 µM), for the others: at the top dose activity change, negative = inhibition, hits mostly inhibitors; actives 6.9% (n = 320,000); further: potency means the concentration at half of the fitted maximal effect
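Parasite growth measured via integrated firefly luciferase reporter in P. falciparum. Infected erythrocytes at 2% hematocrit, 0.05% parasitemia final were treated 96 hours at 37 C under 5% CO2, and luminescence was read.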
Active calls of the source: *; [ ] = remark or other dose. This is a sample that favours compounds with a hit; in the whole collection about 14% have one here. Unless noted, the call rests on the fitted dose curve; in most records, active means well fitted inhibition curve with a large enough effect; inconclusive means small, poorly fitted or top-dose-only effect, or another doubt; inactive means no such curve, though single readings can be large or run the other way. On the % scale 0 is the no-effect control and ±100 the full control effect.

How did O=C(Nc1ccc2nc3ccccc3nc2c1)c1ccccc1 do in these assays?
HCMV inh: 91; Lassa entry inh: 11µM*; Marburg entry inh: inconclusive; HCV inh: inconclusive; Pf growth 48h: 107%; Pf growth 96h: -2%

Results for COCCn1nnnc1C(c1cc2cc(OC)ccc2[nH]c1=O)N1CCC(Cc2ccccc2)CC1 (stereo not drawn) ?
HCMV inh: 65; HCV inh: 5%; Pf growth 48h: 12µM*; Pf growth 96h: -5%

Results for O=C(NCC(=O)N1CCOCC1)c1ccc(Br)o1 ?
HCMV inh: -19; Lassa entry inh: -19%; Marburg entry inh: 17%; HCV inh: 10%; Pf growth 48h: 20%; Pf growth 96h: 1%

What do the screens show for `COc1ccc(C(=O)Nc2nc(-c3ccc([N+](=O)[O-])cc3)c(-c3ccccc3)s2)cc1`?
HCMV inh: -18; Lassa entry inh: -26%; Marburg entry inh: -5%; HCV inh: 6.3µM*

Results for C=CCN(C(=O)CCC(=O)O)[C@H]1CC(=O)N(c2ccc(OCCC)cc2)C1=O ?
Marburg entry inh: -1%

How did CCOc1ccc(C(CCc2ccccc2)NC(=O)c2ccccc2)cc1OCC (stereo not drawn) do in these assays?
HCMV inh: 0; Lassa entry inh: 21%[14.3 µM]; Marburg entry inh: -24%; HCV inh: 1%; Pf growth 48h: 4.7µM*

Results for COCCNC(=O)/C(C#N)=C/C=C/c1ccccc1[N+](=O)[O-] ?
HCMV inh: -96*; Lassa entry inh: inconclusive; Marburg entry inh: inconclusive; HCV inh: inconclusive; Pf growth 48h: -17%; Pf growth 96h: inconclusive

How did COCCNc1nc(NCc2cccc(Cl)c2)c2cnn(C)c2n1 do in these assays?
HCMV inh: -27; Lassa entry inh: -24%[46.1 µM]

Results for COc1ccc(N2CCOCC2)c(NC(=O)COc2cccc(C)c2C)c1 ?
HCMV inh: -38; Lassa entry inh: -21%; Marburg entry inh: inconclusive; HCV inh: inconclusive; Pf growth 48h: -16%; Pf growth 96h: -8%

How did CC(C)CN(C[C@@H](OP(=O)(O)O)[C@H](Cc1ccccc1)NC(=O)O[C@@H]1CCOC1)S(=O)(=O)c1ccc(N)cc1 do in these assays?
Pf growth 48h: 7%; Pf growth 96h: -7%

What do the screens show for `FC(F)(F)c1cnc(Sc2nnc(-c3cccs3)n2CC2CCCO2)c(Cl)c1` (stereo not drawn)?
HCMV inh: -1; Lassa entry inh: -24%; Marburg entry inh: 6%; HCV inh: -2%; Pf growth 48h: 7.4µM*

What do the screens show for `CCOc1cc(N2CCOCC2)c(OCC)cc1NC(=O)COC(=O)c1ccccc1OC(F)F`?
HCMV inh: -32; Lassa entry inh: -30%; Marburg entry inh: inconclusive; HCV inh: inconclusive; Pf growth 48h: -24%; Pf growth 96h: 30%

What do the screens show for `COc1ccc(NS(=O)(=O)c2cccc(C(=O)NNC(=O)c3ccc(=O)[nH]c3)c2)cc1`?
HCMV inh: -1; HCV inh: 22%; Pf growth 48h: -12%; Pf growth 96h: -11%

Results for Cc1c(C(=O)N2CCCC2)oc2c1-c1nn(CC(=O)NCc3ccccc3F)cc1CC2 ?
HCMV inh: -64*; Lassa entry inh: -12%[46.1 µM]

Results for O=C(CCc1ccccc1)NC(=S)Nc1cccc(C(=O)O)c1 ?
HCMV inh: 80; Lassa entry inh: 3%[46.1 µM]; Marburg entry inh: inconclusive; HCV inh: 15%; Pf growth 48h: 144%; Pf growth 96h: 0%

What do the screens show for `CCOc1ccccc1NC(=O)C1=C(C)Nc2ncnn2C1c1ccco1` (stereo not drawn)?
HCMV inh: 6; Lassa entry inh: 13%[46.1 µM]

Results for Cc1ccc(-c2csc(Nc3ccc(C(=O)O)cc3)[n+]2Cc2ccccc2)cc1 ?
HCMV inh: 31; Lassa entry inh: -6%[46.1 µM]; Marburg entry inh: inconclusive; HCV inh: 8%; Pf growth 48h: inconclusive; Pf growth 96h: inconclusive

Results for CCOCCCNC(=O)C1CCN(c2nc3ccc(Cl)cc3[nH]2)CC1 ?
HCMV inh: 0; Lassa entry inh: 1%[46.1 µM]
